Measured values: PubChem BioAssay AID641 (Vanderbilt High Throughput Screening Facility, 2007)
The whole screen tested about 58,000 compounds, of which about 3,400 (5.9%) were called active. The list comes from a sample in which actives are over-represented; it also holds similar structures and randomly drawn compounds. Values without a mark were called inactive.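 How the source made its calls: active means luminescence count or its row- and column-corrected plate score outside the 99.7% band of the plate's sample wells, on either side; inactive means the rest.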

What follows are compounds tested against D(1A) dopamine receptor (Homo sapiens) (UniProt P21728) (assay: D1 CRE-luciferase signal change, two-sided – cell-based, HEK293 D1, dopamine EC30, D1 allosteric modulator project, primary screen (AID 641)). Conditions: dopamine EC30 potentiation, at 10 µM, actives deviate in either direction.
D(1A) dopamine receptor (Homo sapiens), sequence (P21728 whole entry, looked up): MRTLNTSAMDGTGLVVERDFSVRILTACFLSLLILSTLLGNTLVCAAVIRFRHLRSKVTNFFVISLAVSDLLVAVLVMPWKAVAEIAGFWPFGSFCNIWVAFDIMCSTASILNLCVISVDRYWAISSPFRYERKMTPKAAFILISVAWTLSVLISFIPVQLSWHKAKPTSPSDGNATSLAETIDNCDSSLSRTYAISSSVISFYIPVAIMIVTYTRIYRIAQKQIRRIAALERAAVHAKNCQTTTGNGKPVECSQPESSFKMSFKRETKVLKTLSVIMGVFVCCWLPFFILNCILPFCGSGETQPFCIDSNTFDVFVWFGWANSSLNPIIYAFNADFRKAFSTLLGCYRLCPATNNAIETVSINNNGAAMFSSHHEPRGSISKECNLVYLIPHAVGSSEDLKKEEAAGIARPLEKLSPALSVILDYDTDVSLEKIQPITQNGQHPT

Row | Compound | B-score
1 | CCC(=NCc1ccco1)c1c(O)n(Cc2ccccc2)c(=O)[nH]c1=O | 10.9 (active)
2 | CCN(CC)CCOC(=O)c1cc2cc(COC)ccc2o1 | 0.407
3 | N[C@@H](Cc1c[nH]c2ccccc12)c1nnc(SCc2c(F)cccc2Cl)o1 | -0.133
4 | CCCC(C)n1[nH]c(=O)c2c1NC(=O)CSC2c1ccc(OC)c(OC)c1 (stereo not given) | 0.346
5 | C=Cn1ccnc1P(=S)(c1cc(N(CC)CC)ns1)c1nccn1C=C | -0.0508
6 | CC(=NC1CCN(Cc2ccccc2)CC1)c1c(O)n(C)c(=O)n(C)c1=O | 0.191
7 | CCOC(=O)C(O)(c1ccc(N)c(OC)c1)C(F)(F)F (stereo not given) | -4.69 (active)
8 | CCCCCCN=C(CC)c1c(O)n(CCCC)c(=O)[nH]c1=O | 2.24
9 | Cc1cc(N2C(=O)C3CCCN3C2c2ccc(Cl)c(Cl)c2)no1 (stereo not given) | 1.04
10 | CCC(=NCCCO)c1c(O)n(-c2ccc(OC)cc2)c(=O)[nH]c1=O | -0.508
11 | CCc1cccc2c(C#N)cn(CC(=O)N3CCOCC3)c12 | -1.07
12 | CCOC(=O)C(O)(c1ccc(NC(=O)c2ccco2)c(OC)c1)C(F)(F)F (stereo not given) | 0.817
13 | CC(=C1C(=O)c2ccccc2C1=O)N1CCN(CCN=Cc2c(O)n(C)c(=O)n(C)c2=O)CC1 | -0.0144
14 | Cc1ccc2c(c1)C1CN(C)CCC1N2C(=O)Cn1nnc(-c2ccccc2F)n1 (stereo not given) | -3.16 (active)
15 | CCOP(=S)(OCC)SCOC(=O)NCC(=O)OC | 1.46
